Here are results for 30 molecules from PubChem BioAssay (EPA / NIEHS).

Several values for one entry are separate records, joined by “and”; a condition that tells them apart may be missing. Identical values can stand only once. Activity calls are given as the source filed them. Rule for the calls: active = hit-call score of the fitted dose curve at least 0.9, where 1 is the maximum; inactive = score below 0.9.

The nature of this test: IUF_NPC1b_proliferation_BrdU_72hr: Leibniz Research Institute for Environmental Medicine (IUF) 72-hour Neural Progenitor Cell Bromodeoxyuridine (BrdU) Proliferation Assay (NPC1b) (AID 2284207). The procedure:
IUF_NPC1 is a cell-based, multiplexed assay that uses hNPC, a human primary neural progenitor cells, with measurements taken at 72 hours after chemical dosing in a 96-well plate. Human neural progenitor cells (hNPC) are generated from human fetal brain cortex at gestational week (GW) 16-19. Grown in suspension culture and under proliferative conditions (proliferation media and growth factors), these cells represent neural progenitor cell proliferation. In the NPC1 assay, hNPC's are exposed to the test compound for 72h. Cell proliferation is assessed as an increase in sphere area using automated phase contrast imaging and as incorporation of Bromodeoxyuridine (BrdU) during DNA synthesis using a luminescence-based cell proliferation ELISA. In parallel, the cell viability is assessed using an alamar blue viability assay and the cytotoxicity using a lactate dehydrogenase dependent membrane integrity assay.IUF_NPC1b_proliferation_BrdU_72hr is one of 4 assay components measured from the IUF_NPC1 assay. It is designed to measure cell proliferation as assessed by the incorporation of Bromodeoxyuridine (BrdU) in the last 16 h of a 72 h compound exposure using a luminescence-based cell proliferation ELISA.Data from the IUF_NPC1b_proliferation_BrdU component was analyzed at the endpoint IUF_NPC1b_proliferation_BrdU in the positive analysis fitting direction relative to DMSO as the negative control and baseline of activity. Using a type of growth reporter, gain or loss-of-signal activity can be used to understand cell proliferation effects.
After the cell expansion period, the cells are cultured for up to four weeks in which they are passaged every week. Between one to three days after passaging, depending on the size chosen for passaging, spheres at a size of 0.3 mm are used in the assay. For the assessment of neural progenitor cell proliferation, the spheres are plated in poly-Hema coated 96-well U-bottom plates filled with proliferation medium containing growth factors (EGF and FGF). One 0.25 - 0.35 mm big sphere is plated in the middle of each well. Within 3 days NPCs proliferate and grow in size. Cultivation during the test method is performed at 37C and 5% CO2 at a pH of 7.2-7.6. As a positive control, spheres are cultivated in the absence of growth factors (EGF and FGF), which dramatically reduces proliferation. Exposure starts on the plating day (day 0) and is continued over three days, without chemical renewal, until the experiment is terminated. The assay is terminated by the assessment of cell viability, cytotoxicity, and proliferation by BrdU. All endpoints are generated from the same experimental run and from each well/sphere in the 96-well plate.
A word on the AC50: it is the concentration at which the activity in the assay is half-maximal. Regarding `[Cd+2].[Cl-].[Cl-]`, the AC50 is 6.45 µM (active).
`CP(=O)(O)CCC(N)C(=O)O` (stereo not given): the result was inactive.
Turning to `C[n+]1ccc(-c2ccccc2)cc1`, the AC50 was 4.54 µM (active).
As to `CNC1(c2ccccc2Cl)CCCCC1=O` (stereo not given), the result was inactive.
On to `CCOP(=O)(OCC)SCSC(C)(C)C`, for which the result was inactive.
For the molecule `CC(C)CC(C)c1sccc1NC(=O)c1cn(C)nc1C(F)(F)F` (stereo not given), the call was inactive.
As to `Cn1nc(C(F)(F)F)c(CS(=O)(=O)C2=NOC(C)(C)C2)c1OC(F)F`, the molecule was called inactive.
In the case of `O=C1N[C@@H]2C(=C[C@H](O)[C@@H](O)[C@H]2O)c2cc3c(c(O)c21)OCO3`, the AC50 was 0.0216 µM (active).
Turning to `CC(C)CCCCCCCOP(=O)(Oc1ccccc1)Oc1ccccc1`, the molecule was called inactive.
Turning to `CC1(C)[C@H](C(=O)O[C@H](C#N)c2cccc(Oc3ccccc3)c2)[C@@H]1C=C(Br)Br`, the molecule was called inactive.
For `[O-][Cl+3]([O-])([O-])O`, the AC50 was 0.171 µM (active).
Take `CC1(C)C(C=C(Cl)c2ccc(Cl)cc2)C1C(=O)OC(C#N)c1ccc(F)c(Oc2ccccc2)c1` (stereo not given): the molecule was classed as inactive.
Regarding `Brc1ccc(Oc2cc(Br)c(Br)cc2Br)c(Br)c1`, the outcome was inactive.
Turning to `CCOP(=S)(OCC)SCS(=O)C(C)(C)C` (stereo not given), the AC50 was 2.34 µM (active).
Turning to `C/C(=C/C=C/[C@@H](C)C(=O)O)[C@H]1CN[C@H](C(=O)O)[C@H]1CC(=O)O`, the outcome was inactive.
Take `CC(=O)[O-].[Tl+]`: the AC50 is 82.1 µM (active).
Take `[CH3][Hg][Cl]`: the AC50 is 906 nM (active) and 968 nM (active).
In the case of `COP(=O)(OC)SCN1C(=O)c2ccccc2C1=O`, the half-maximal activity concentration (AC50) was 24.8 µM (active).
For the molecule `CCOP(=O)(OCC)SCSCC`, the call was inactive.
Regarding `CC1(C)[C@@H](C=C(Cl)Cl)[C@@H]1C(=O)O[C@@H](C#N)c1ccc(F)c(Oc2ccccc2)c1`, the outcome was inactive.
Turning to `CNC(=N[N+](=O)[O-])NCC1CCOC1` (stereo not given), the molecule was called inactive.
As to `CC1(C)[C@H](C=C(Cl)Cl)[C@H]1C(=O)OCc1c(F)c(F)cc(F)c1F`, the AC50 is 0.897 µM (active).
Regarding `CCOP(=O)(OCC)OC(Cl)C(Cl)(Cl)Cl` (stereo not given), the call was inactive.
Consider `CC1(C)C(C=C(Cl)Cl)C1C(=O)O[C@H](C#N)c1cccc(Oc2ccccc2)c1` (stereo not given in full), for which the AC50 was 12.8 µM (active).
On to `Brc1ccc(Oc2ccc(Br)cc2Br)c(Br)c1`, for which the result was inactive.
For the molecule `C[n+]1ccc(-c2cc[n+](C)cc2)cc1`, the call was inactive.
Take `CC(=O)[O-].CC(=O)[O-].O.O.O.[Pb+2]`: the molecule was classed as inactive.
Turning to `CC1(C)C(C=C(Cl)Cl)[C@H]1C(=O)O[C@H](C#N)c1cccc(Oc2ccccc2)c1` (stereo not given in full), the molecule was called inactive.
In the case of `CCOP(=O)(Oc1cnc(C(C)(C)C)nc1)OC(C)C` (stereo not given), the AC50 is 2.63 µM (active).
With `O=[As]O`, the AC50 is 2.03 µM (active).
